Bioassay records from PubChem BioAssay.
An excerpt weighted towards active compounds, which were near 3.1% of everything screened.
INS-1E GSIS act: GLuc luminescence reporter in INS-1E cells, primary screen for activators of glucose-dependent secretion of insulin; activation, % at 16.6 µM; INS-1E GLuc reporter insulin secretion, 2-3 h; 370,000 compounds, 0.61% hits; AID 743287, 2014;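 active = lowest replicate activation of at least 40%, so every replicate reaches that level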;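 note: 0% = median of neutral control wells and 100% = median of IBMX positive control wells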
EWS-Fli inh: EWS/Fli-driven NR0B1 reporter inhibitors, primary screen, A673 cells, NR0B1 luciferase, luminescence, MLPCN library; inhibition, % at 12.6 µM; AID 651661, 2012; viability-normalised; 350,000 compounds, 0.67% hits;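 active = mean inhibition of at least 50% after viability correction, with every replicate also passing that limit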;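 note: firefly luciferase signal divided by Alamar Blue viability fluorescence both relative to DMSO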
PAX8 reporter: inhibitors of PAX8-driven TPO luciferase reporter, primary screen, RMG-I cells, single concentration; SteadyGlo, 24 h; 360,000 compounds, 1.2% hits; inhibition, % at 12.6 µM;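 active = mean replicate inhibition at least 60% with every replicate also reaching 60%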;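 note: luciferase light reporting Pax8 driven TPO promoter activity; plate controls were median of neutral control wells for no effect and mitoxantrone controls for full effect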
miR122 inh: miR-122 Renilla sensor signal increase in Huh7, primary screen, miR-122 inhibitor project, cell-based, single point, plate reader; Huh7 miR-122 Renilla luciferase sensor, 48 h; neutral wells = 0, positive control = 100; activation (reporter increase), % at 12.5 µM; 340,000 compounds, 0.3% hits;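 active = mean replicate activation score at least 90 and every replicate individually at or above 90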;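 note: higher luciferase means less miR-122 activity so hits act as miR-122 inhibitors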
Env fusion inh: inhibitors of HIV-1 Env-driven cell-cell fusion, primary screen, HeLa-JRFL effector, CEM21 target cells, luciferase. inhibition, % at 12.3 µM. 360,000 compounds, 1.1% hits;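 active = mean replicate inhibition score of at least 50 and every replicate individually at or above 50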;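 note: 0% = plate neutral controls and 100% = maraviroc near 300 nM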
C2C12 statin: suppressors of statin myotoxicity in C2C12 myotubes, primary screen, cell-based, single point, plate reader | 330,000 compounds, 0.78% hits | rescue of ATP level, % at 7.49 µM | AID 602340, 2012 | C2C12 myotubes + simvastatin, ATP luminescence, 48 h; scaled: DMSO 0, geranylgeraniol control 100;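 active = mean ATP rescue above about 67%, or every replicate alone reaching that limit, limit read from the data, passing the limit was not always enough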;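 note: myotubes were challenged with 10 µM simvastatin during compound exposure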
An asterisk follows results filed as active; i = inactive; . = no result shown; [ ] = another dose, or the depositor's remark.

SMILES	INS-1E GSIS act	EWS-Fli inh	PAX8 reporter	miR122 inh	Env fusion inh	C2C12 statin
CN(C)Cc1csc(NC(=O)Nc2ccccc2-c2ccccc2)n1	-18.7	7.4	-3.4	-1.8	-13.1	-0.1
Cc1cc(F)ccc1C(O)c1ncc(-c2ccccc2F)[nH]1 (stereo not drawn)	-18.6	-14.4	2.7	111.6*	-25.3	2.7
COC(=O)C1=C(C)N(Cc2cccc(C(F)(F)F)c2)C(=NCc2ccc(C(F)(F)F)cc2)NC1c1ccc(C(F)(F)F)cc1 (stereo not drawn)	814.8*	30.2	76.7*	.	2.7	.
COc1ccc2c3c([nH]c2c1)[C@H](CO)NCC31CN(C(=O)Cc2cccnc2)C1	18.0	-2.1	.	.	.	.
COc1ccccc1NS(=O)(=O)c1ccc(-c2cnc(C3CC3)o2)cc1	11.0	.	41.3	30.6	-11.6	-49.1
COC(=O)c1ccc(NCc2cc(O)ccc2O)cc1O	-9.1	57.2*	34.9	37.3	-7.6	-32.3
COc1ccc(S(=O)(=O)N(C)C[C@@H]2OCCCC[C@H](C)Oc3ccc(NS(=O)(=O)c4ccc(F)cc4)cc3C(=O)N([C@H](C)CO)C[C@H]2C)cc1	13.7	1.1	43.3	4.5[16.7 µM]	-4.9[16.7 µM]	-6.9
C[C@@H]1CN([C@H](C)CO)C(=O)Cc2cc(NC(=O)CCC(F)(F)F)ccc2O[C@H]1CN(C)CC1CCCCC1	-0.8	-2.4	.	2.2[16.7 µM]	.	20.5
O=C(NCCCN1CCOCC1)[C@H]1N[C@H]2c3ccc(C4=CCCCC4)c(=O)n3C[C@H]2[C@@H]1CO	35.6	1.8	.	-3.3[16.7 µM]	.	-16.1
COc1ccc(S(=O)(=O)N2CCCCCC2)cc1NC(=O)c1c2c(nc3ccccc13)CCN(Cc1ccccc1)C2	-40.0	.	19.7	24.4	64.9*	.
CO[C@@H]1CN(C)C(=O)c2cc(NS(=O)(=O)CC(F)(F)F)ccc2OC[C@H](C)N(Cc2cccnc2)C[C@H]1C	1.3	1.7	-23.0	.	.	10.7
CCN(CC)CCCNc1ccc(-c2nnc(-c3ccc(OCC(C)C)cc3)o2)cn1	30.4	61.0*	41.6	11.0	-7.6	-0.7
COc1ccccc1CN1C(=O)c2ccccc2[C@@]2(Cc3ccccc3N(CCN3CCOCC3)C2=O)[C@@H]1c1ccc(CO)cc1	.	3.6	-4.8	.	7.9[16.7 µM]	.
C=C1C(=O)[C@@]23[C@H](O)C[C@@H]4C(C)(C)CC[C@H](O)[C@]4(C)[C@@H]2C[C@H](O)[C@@H]1[C@H]3O	77.3	0.9	96.7*	.	30.8	-125.4
COc1cccc(-c2ccc(C3[C@@H]4CN(S(=O)(=O)c5ccccc5)C[C@H]3N4)cc2)c1 (stereo partly drawn)	8.7	12.1	8.9	.	.	.
C[C@@H]1CN([C@@H](C)CO)C(=O)c2cc(/C=C/c3ccccc3)cnc2O[C@@H]1CN(C)C	-3.0	2.4	.	4.1[16.7 µM]	-6.2[16.7 µM]	-0.1
CCOc1ccc(Br)cc1S(=O)(=O)Nc1ccc(Cl)c(S(=O)(=O)N(CC)c2ccccc2)c1	-15.3	4.3	8.3	281.0*	-3.5	.
O=S(=O)(c1ccc(Cl)cc1)N1CCC(O)(CN2CCN(Cc3ccccc3)CC2)CC1	-22.9	3.4	12.9	.	0.5	.
CCN1CC(=O)N2[C@H](CO)[C@H](c3ccc(Br)cc3)[C@@H]2C1	6.3	-7.5	.	.	.	.
COc1ccc2c3c([nH]c2c1)[C@@H](CO)N(C(C)=O)CC31CN(Cc2cc(-c3ccccc3)on2)C1	-25.2	6.3	.	.	.	.
C[C@@H]1CN([C@@H](C)CO)C(=O)Cc2cc(NS(=O)(=O)c3ccccc3)ccc2O[C@H]1CN(C)CC1CC1	12.3	-3.2	-2.1	-7.7[16.7 µM]	.	-44.3
Cc1ccc(S(=O)(=O)Nc2ccc3c(c2)OCCO3)cc1C	-21.9	30.4	-13.1	.	2.3	11.5
O=C(NCC(=O)N1CCN(c2ncccn2)CC1)c1ccccc1OC(F)F	-1.6	-4.7	6.3	-4.8	85.5*	-4.3
Cc1noc(C)c1NC(=O)Nc1ccc2c(c1)C(=O)N([C@@H](C)CO)C[C@@H](C)[C@H](CN(C)C(=O)Nc1ccc(F)cc1)O2	1.7	0.8	-6.4	1.2[16.7 µM]	14.2[16.7 µM]	-41.0
C[C@@H]1CN([C@H](C)CO)S(=O)(=O)c2ccc(-c3ccccc3F)cc2O[C@H]1CN(C)Cc1ccncc1	-27.4	59.7*	.	14.4[16.7 µM]	10.6[16.7 µM]	-116.3
SMILES	INS-1E GSIS act	EWS-Fli inh	PAX8 reporter	miR122 inh	Env fusion inh	C2C12 statin
C[C@@H]1CN([C@H](C)CO)C(=O)c2cc(NC(=O)C3CCCCC3)ccc2O[C@H]1CN(C)Cc1ccc2c(c1)OCO2	-0.5	-3.6	.	-5.7[16.7 µM]	.	21.3
COc1ccc(CCNC(=O)C2CCN(Cc3nc(-c4ccccc4C)oc3C)CC2)cc1OC	.	.	.	-8.4	56.8*	1.3
Cc1ccc(/C=N/NC(=O)c2ccncc2)o1	6.9	8.6	83.8*	-0.9	.	.
O=C(CCl)N(C/C=C/c1ccccc1)c1ccc2c(c1)OCCO2	2.9	44.6	84.2*	.	-21.6	.
O=C(CCCN1C(=O)/C(=C\c2cccc(Br)c2)SC1=S)Nc1cccnc1	-0.8	25.2	105.7*	.	1.0	.
O=C(O)C1(P(=O)(c2ccc(Cl)cc2)c2ccc(Cl)cc2)CCCC1	4.6	-0.8	-12.5	.	1.4	.
CO[C@H]1CN(C)C(=O)c2ccc(NC(=O)C3CCC3)cc2OC[C@@H](C)N(CC2CCCCC2)C[C@@H]1C	-39.2	12.8	28.5	.	58.4*[16.7 µM]	3.9
CCCc1nnc(NC(=O)CCS(=O)(=O)c2ccccc2)s1	15.4	-25.5	78.0*	-4.0	1.8	-11.6
C[C@H]1CCCCO[C@@H](CN(C)C(=O)C2CCCCC2)[C@@H](C)CN([C@@H](C)CO)C(=O)c2cc(N(C)C)ccc2O1	-6.1	0.4	11.8	-3.7[16.7 µM]	10.4[16.7 µM]	-21.5
COc1ccc(CN(C)C[C@H]2Oc3ccc(NC(=O)CCC(F)(F)F)cc3C(=O)N([C@H](C)CO)C[C@@H]2C)cc1	8.1	0.8	-5.6	-2.5[16.7 µM]	.	1.6
COc1cc(SC)ccc1C(=O)NC1CCCCC1	.	.	-64.5	1.9	i	80.8*
COc1cc2c(c(OCC(=O)NC(C)C)c1)C(=O)O[C@@H](C)CCCC(=O)CCCCC2	-4.0	4.1	12.1	-1.4	87.5*	-17.5
O=C(c1ccccc1)N1CCSC1=S	.	.	13.1	.	-2.7	.
